Measured values: PubChem BioAssay AID1347421 (Sanford-Burnham Center for Chemical Genomics, 2020)
Over roughly 1,500 compounds, “activity” has its median near 2; the lowest 2% begin near -18. Many of the other results were omitted from the sample, so the lowest values are more common in it than they were. The source made the active and inactive calls.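 The calls were made as follows: active = inhibition of at least 40% at 10 µM; inconclusive = no clear call, values can overlap the other calls; inactive = the rest.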

These molecules were tested against Sulfhydryl oxidase 1 (Homo sapiens) (UniProt O00391) (assay: human QSOX1 sulfhydryl oxidase inhibition – biochemical, ROS-Glo luminescence, single concentration, confirmation (AID 1347421;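 also: 0% = DMSO wells with enzyme and 100% = wells lacking QSOX1 enzyme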)). Settings: recombinant hQSOX1, RNase A substrate, ROS-Glo H2O2 luminescence; at 10 µM.
Sulfhydryl oxidase 1 (Homo sapiens), sequence (O00391 whole entry, looked up): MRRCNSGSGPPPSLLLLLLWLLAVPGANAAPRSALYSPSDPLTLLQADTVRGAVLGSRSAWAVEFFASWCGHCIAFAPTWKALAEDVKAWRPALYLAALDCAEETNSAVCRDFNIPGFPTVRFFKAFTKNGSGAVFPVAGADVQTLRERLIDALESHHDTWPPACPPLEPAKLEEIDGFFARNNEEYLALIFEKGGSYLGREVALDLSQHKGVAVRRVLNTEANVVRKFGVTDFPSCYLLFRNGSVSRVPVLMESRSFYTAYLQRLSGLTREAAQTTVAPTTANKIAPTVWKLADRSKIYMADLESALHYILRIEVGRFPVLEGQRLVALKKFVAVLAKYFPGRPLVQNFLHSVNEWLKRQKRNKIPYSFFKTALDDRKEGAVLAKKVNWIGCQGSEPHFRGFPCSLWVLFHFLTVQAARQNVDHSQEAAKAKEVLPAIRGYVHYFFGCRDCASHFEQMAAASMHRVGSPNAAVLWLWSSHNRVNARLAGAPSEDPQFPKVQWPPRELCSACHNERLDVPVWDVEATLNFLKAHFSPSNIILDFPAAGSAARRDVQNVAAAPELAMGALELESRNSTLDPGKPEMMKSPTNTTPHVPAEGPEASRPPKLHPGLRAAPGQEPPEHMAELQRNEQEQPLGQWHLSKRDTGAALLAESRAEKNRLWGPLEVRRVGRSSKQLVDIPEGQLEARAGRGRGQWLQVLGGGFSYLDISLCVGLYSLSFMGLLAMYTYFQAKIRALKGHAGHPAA

| Structure (SMILES) | activity |
| --- | --- |
| O=C(CN1CCCCCC1)Nc1ccc(Cl)cc1 | -10% (inactive) |
| COc1ccccc1C(=O)C1CCCN(Cc2ccc(OCCO)cc2)C1 (stereo not given) | 1.5% |
| O=C(NCC(O)CO)c1ccc(OC2CCN(CCc3ccccc3)CC2)cc1 (stereo not given) | -0.6% (inactive) |
| CN(C)S(=O)(=O)c1ccc(CCC(=O)N2CCOCC2)cc1 | 1.9% |
| COc1cc(CN2CC[C@@H](N3CCCCCC3)[C@H](O)C2)ccc1F | 0.7% |
| COCCCNc1nc2nonc2nc1N(C)CCN1CCOCC1 | -1.4% (inactive) |
| COc1cccc(CN2CCNC(=O)C2CC(=O)NC2CCCCCCC2)c1 (stereo not given) | 2.4% |
| c1ccc(CNc2ccc(NCc3ccccc3)nn2)cc1 | -8.7% (inactive) |
| O=C(NCC(c1ccc(F)cc1)N1CCCC1)c1cn(CCN2CCOCC2)nn1 (stereo not given) | 2.4% |
| Cc1cc(CNCc2cccc(OCC(O)CN3CCCCCC3)c2)on1 (stereo not given) | -2.7% (inactive) |
| CCC1=[C+]c2c(NCc3cccnc3)nc(C)nc2S1 | -5.8% (inactive) |
| CC(NC(=O)CSc1nc(O)cc(=O)[nH]1)c1ccccc1 (stereo not given) | -17.8% (inactive) |
| CCN(CC)C(=O)N(CC)Cc1ccccc1 | -0.2% (inactive) |
| O=C(Nc1ccccc1)N1CCN(c2nsc3ccccc23)CC1 | -22.1% (inactive) |
| O=C(c1ccc(-c2ccccc2)cc1)C1CCCN(C(=O)CN2C(=O)CSC2=O)C1 (stereo not given) | 5.7% |
| CC(C)CCCC1CN(C2CCN(Cc3ccccn3)CC2)CCO1 (stereo not given) | 5.9% |
| CN(Cc1n[nH]c2c1CCCCC2)CC1(c2cccc(F)c2)CCOC1 (stereo not given) | 4% |
| CCN(CC)S(=O)(=O)Cc1ccccc1Cl | -19.9% (inactive) |
| CCN1CCCC1CNC(=O)CCC1CCN(Cc2cc(OC)c3c(c2)OCO3)CC1 (stereo not given) | 0.6% |
| COc1cccc(CC2CN(C3CCSCC3)CCO2)c1 (stereo not given) | 10.9% |
| CCC(=O)Oc1ccc(-c2nc(-c3cccc(OC)c3)no2)cc1 | 86.9% (active) |
| CC(C)Oc1cccc(NC(=O)c2ccccc2Cl)c1 | -28.9% (inactive) |
| COCCN1CCCC(O)(CN2CCCCCC2)C1=O (stereo not given) | 10.4% |
| COc1ccc(N2CCN(C(=O)c3ccc(-n4cnnc4)cc3Cl)CC2)cc1 | -13.7% (inactive) |
| C=CCC(=O)N(CCOC)CC1CCCN(C2Cc3ccccc3C2)C1 (stereo not given) | 6.2% |
| COc1ccc(C(C)(C)NC(=O)C2CCC(=O)N(Cc3ccccc3F)C2)cc1OC (stereo not given) | -0.6% (inactive) |
| OC(COc1ccccc1CNCCc1cnccn1)CN1CCSCC1 (stereo not given) | 7.9% |

| Structure (SMILES) | activity |
| --- | --- |
| c1ccc(CCCc2nn3c(-c4cccnc4)nnc3s2)cc1 | 3% |
| CS(=O)(=O)N(CC(=O)N1CCCC1)Cc1ccc(F)cc1 | -19.7% (inactive) |
| CSc1ncc(CN2CCCC(CO)(CCOc3ccccc3)C2)cn1 (stereo not given) | 10.5% |
| CSCc1ccc(C(=O)N2CCC3(CCCN(CC(C)(C)C)C3)C2)o1 (stereo not given) | -0.7% (inactive) |
| O=C(Nc1cccc(-n2cccn2)c1)C1CCCN1Cc1cnc[nH]1 (stereo not given) | -25.6% (inactive) |
| O=C(Cc1ccccc1F)Nc1ccc2c(c1)CN(Cc1ccoc1)CC2 | -1.9% (inactive) |
| CC(C)CCCC1CN(C(=O)CCC(N)=O)CCO1 (stereo not given) | 6.8% |
| CCn1cc(-c2nc(-c3ccccn3)no2)cn1 | 44.4% (active) |
| COc1ccc(OC2CCN(C(=O)C3CC3)CC2)c(C(=O)NCCCN2CCOCC2)c1 | 2% |
| COC(=O)c1ccc(CNC(=O)CC2C(=O)NCCN2Cc2cccs2)cc1 (stereo not given) | 2.8% |
| O=C(Nc1ccccc1N1CCN(C(=O)c2ccc(Cl)cc2)CC1)c1ccco1 | 0.8% |
| O=C1COc2ccc(S(=O)(=O)N3CCc4ccccc43)cc2N1 | 2.6% |
| CC(C)Oc1cccc(NC(=O)Nc2ccccc2)c1 | 6.3% |
| CSc1ncc(Cl)c(C(=O)Nc2ccc(Br)cc2)n1 | -12.9% (inactive) |
| CC(C)Oc1cccc(C(=O)Nc2ncn[nH]2)c1 | -3.3% (inactive) |
| CC(C)Oc1cccc(C(=O)Nc2ccc3[nH]c(=O)[nH]c3c2)c1 | 5.2% |
| COc1cccc(NC(=O)CCC2CCN(C(=O)CCc3cnccn3)CC2)c1 | -0.4% (inactive) |
| Cc1nc(C)c(CN2C[C@H]3OC(=O)N(CCCc4ccc(F)cc4)[C@H]3C2)nc1C | 8.2% |
| c1ccc(-c2noc(CN3CCN(Cc4ccc5c(c4)OCO5)CC3)n2)cc1 | 7.5% |
| CN(CCc1ccccn1)c1ncccc1CNC1CSCCSC1 | -4% (inactive) |
| CCN(CC1CCCO1)C(=O)C1CCN(C2CCN(Cc3ccccc3C)CC2)CC1 (stereo not given) | 9.1% |
| Cc1cccc(S(=O)(=O)NCC2CCN(c3cnn(C)c(=O)c3)C2)c1 (stereo not given) | 5.8% |
| CS(=O)(=O)c1cccc(S(=O)(=O)NC2CCCC2)c1 | 7% |
| Cc1ccc(S(=O)(=O)CC(=O)N2CCN(c3ccccc3)CC2)cc1 | -17% (inactive) |
| O=C1N(CC2CCCCC2)CCCC1(O)CN1CCCOCC1 (stereo not given) | 4.1% |
| O=C(C1CCCO1)N1CCc2[nH]nc(-c3ccc(C(F)(F)F)cc3)c2C1 (stereo not given) | -2.9% (inactive) |
| COC(=O)C1CCCCN1C(=O)c1ccc2oc(C(C)C)nc2c1 (stereo not given) | 4.4% |

| Structure (SMILES) | activity |
| --- | --- |
| CC(=O)Nc1ccc(S(=O)(=O)N2CCN(C(=O)N3CCCCCC3)CC2)cc1 | -1.3% (inactive) |
| CC(C)CCCC1CN(Cc2ncc[nH]2)CCO1 (stereo not given) | 5.8% |
| COc1ccc(OC)c(-c2nc(CN3CCN(C(=O)c4ccco4)CC3)c(C)o2)c1 | -4% (inactive) |
| O=C1CN(c2nc3nonc3nc2NC2CCCC2)CCN1C1CCCC1 | -1.2% (inactive) |
| Cc1nc(-c2ccc(CN3CCC(CCn4cccn4)CC3)cc2)[nH]c(=O)c1F | 7.1% |
| Cc1nonc1CC(=O)N1CCC(CCC(=O)N2CCN(c3ccccc3)CC2)CC1 | 11.2% |
| CCN1CCCC1CN(CC1CCN(CCOC)CC1)C(=O)CCc1ccc(=O)[nH]n1 (stereo not given) | 6.9% |
| CN(Cc1cccs1)C(=O)c1ccc(OC2CCN(S(C)(=O)=O)CC2)c(Cl)c1 | 12.2% |
| COCCN1CCC(CN(Cc2ccncc2)Cc2csc(C(C)=O)c2)CC1 | -7.9% (inactive) |
| O=C(CC1C(=O)NCCN1Cc1ccccn1)NC1C2CC3CC(C2)CC1C3 (stereo not given) | -4.8% (inactive) |
| CC1CCN(Cc2nnnn2CCCC(=O)N(C)CCC(O)c2ccccc2)CC1 (stereo not given) | 7.2% |
| COc1ccccc1CCN1CCC(CN(C)C(=O)c2cscn2)CC1 | -1.8% (inactive) |
| Cc1ccc(S(=O)(=O)N2CCN(c3ccccc3)CC2)cc1C(N)=O | 1.7% |
| CCC1=[C+]c2c(nc(C)nc2N2CCOCC2)S1 | -20.3% (inactive) |
| O=C(O)c1cn(CCOc2ccccc2)c2ccccc12 | -13.2% (inactive) |
| O=C(/C=C/c1cccnc1)N1CCCC(N2CCN(c3ccc(F)cc3)CC2)C1 (stereo not given) | 1% |
| CCN1CCN(CC(O)COc2cccc(CNCCCSC)c2)CC1 (stereo not given) | 9.1% |
| O=C(NCCCOc1cccnc1)C1CCC(=O)N(CCCc2ccccc2)C1 (stereo not given) | 12.4% |
| OCC1CCN(C2CCCN(Cc3cccc(OC4CCCC4)c3)C2)CC1 (stereo not given) | 7% |
| O=C(CCC1CCCN(C/C=C/c2ccc(F)cc2)C1)N1CCCC1 (stereo not given) | -1.2% (inactive) |
| CC(=O)n1nc(NCc2ccccc2)nc1NCc1ccccc1 | -22% (inactive) |
| O=C(NC(=O)N1CCCCCC1)c1ccc(Cl)cc1 | -10.3% (inactive) |
| CCOC(=O)C1CCN(C(=O)CCc2ccc(OC)cc2)CC1 | -2% (inactive) |
| Cc1occc1-c1nnc2sc(CCc3ccccc3)nn12 | -18.1% (inactive) |
| c1ccc(Cc2nn3c(-c4cccs4)nnc3s2)cc1 | -5.3% (inactive) |
| CC(=O)c1cccc(OCc2cc(C(=O)N(CC3CC3)CC3CCCO3)no2)c1 (stereo not given) | 0.5% |
| Cc1nc(CC(=O)N2CCCC(CCC(=O)N3CCN(c4ccccn4)CC3)C2)cs1 (stereo not given) | -2.5% (inactive) |

| Structure (SMILES) | activity |
| --- | --- |
| CSc1ncc(CN2CCCC(C(=O)c3cccc(OC(C)C)c3)C2)cn1 (stereo not given) | 8.6% |
| COc1cccc(CN2CCCC(NCc3ccc4nonc4c3)C2)c1 (stereo not given) | -3.2% (inactive) |
| CCn1c(C2CCCO2)nc2ccccc21 (stereo not given) | -18.1% (inactive) |
| COc1ccc(-c2noc(CN3CCC(C)CC3)n2)cc1OC | -16% (inactive) |
| COCCN1C(=O)C(=O)/C(=C(\O)c2ccc(OC)cc2C)C1c1cccnc1 (stereo not given) | -3% (inactive) |
| Cc1cnc(C)c(N2C[C@H]3OC(=O)N(C4CCCC4)[C@H]3C2)n1 | 7.1% |
| Cn1nc(C(=O)N2CCc3ccccc32)c2ccccc2c1=O | -5.3% (inactive) |
| COc1cccc(C(=O)C2CCCN(Cc3ccc4cccc(F)c4n3)C2)c1 (stereo not given) | -23.5% (inactive) |
| Cc1ccc(S(=O)(=O)NC2CCCCC2)cc1C(N)=O | -20.3% (inactive) |
| CC(C)Cc1ccc(CN2CCCC(NC3CCN(C)CC3)C2)cc1 (stereo not given) | -2.5% (inactive) |
| COc1ccc(CNCCCSC)cc1OCC(O)CN(C)C(C)C (stereo not given) | 3.5% |
| COc1ccc(N2CCN(C(=O)c3cccc(-n4cnnc4)c3)CC2)cc1 | -22.3% (inactive) |
| COc1cccc(CN2CCCC3(CCN(Cc4ccccn4)C3)C2)c1OC (stereo not given) | 7.4% |
| c1ccc(-c2nn3c(-c4cccs4)nnc3s2)nc1 | -20.4% (inactive) |
| COc1ccc(C(=O)C2CCCN(Cc3ccc4cc(F)ccc4n3)C2)cc1OC (stereo not given) | 1.1% |
| O=C(c1ccc(-c2ccccc2)c(F)c1)C1CCCN(C(=O)CCc2cnccn2)C1 (stereo not given) | 9.5% |
| CN(CCOc1ccccc1)Cc1nc(-c2ccccn2)no1 | 3.2% |
| COC(=O)c1ccc(-c2noc(CN(C)CC3Cc4ccccc4O3)n2)cc1 (stereo not given) | 5.4% |
| c1ccc(Cc2nn3c(-c4ccco4)nnc3s2)cc1 | -5.1% (inactive) |
| CN1CCN(C(=O)CCC2CCCN(C(=O)Cc3ccc4c(c3)OCO4)C2)CC1 (stereo not given) | 0.8% |
| CN(C)CCC1CN(Cc2cnc(-c3ccccc3)s2)CCO1 (stereo not given) | -0.6% (inactive) |
| Cc1cc(C)c(C(=O)N2CCCC(CCC(=O)N(C)CCc3ccccn3)C2)c(=O)[nH]1 (stereo not given) | 7.3% |
| O=C(Nc1cccc(-n2cnnn2)c1)C1CCCN1CCCC(F)(F)F (stereo not given) | -2.9% (inactive) |
| Fc1ccc(C2(c3noc(-c4cn[nH]c4)n3)CCOC2)cc1 (stereo not given) | 2.1% |
